PubChem BioAssay
This is one part of the list. Active and inactive are the calls of the source. Rule as the data show it, unless noted: active = inhibition above about 14%; inactive = the rest.

Columns and labels:
[1] = molecular target: (Lyso)-N-acylphosphatidylethanolamine lipase (Mus musculus) (UniProt Q8VD66); assay: mouse ABHD4 hydrolase blockers, triplicate – biochemical, fluorescence polarization, confirmation (AID 720658;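 active = mean inhibition across replicates above the hit cutoff set in the primary screen, cut at about 30% in these data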;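 also: 0% = wild-type ABHD4 with DMSO and 100% = catalytically dead S159A mutant with DMSO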); conditions: purified mABHD4, FP-Rh probe fluorescence polarization; at 8.92 µM; hits give high values
Sequence of (Lyso)-N-acylphosphatidylethanolamine lipase (Mus musculus) (Q8VD66 whole entry, looked up): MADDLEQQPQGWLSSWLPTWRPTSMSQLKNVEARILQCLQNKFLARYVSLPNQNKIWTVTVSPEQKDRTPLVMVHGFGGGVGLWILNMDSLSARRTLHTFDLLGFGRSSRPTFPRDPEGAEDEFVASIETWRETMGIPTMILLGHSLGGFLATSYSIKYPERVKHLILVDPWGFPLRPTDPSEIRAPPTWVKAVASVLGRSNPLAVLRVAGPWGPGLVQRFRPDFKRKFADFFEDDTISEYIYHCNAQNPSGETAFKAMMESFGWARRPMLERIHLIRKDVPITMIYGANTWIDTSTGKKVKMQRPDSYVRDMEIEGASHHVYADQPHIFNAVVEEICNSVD

[2] = system: HIV-1 integrase (multimerization); assay: stimulation of HIV-1 integrase oligomerization – biochemical, TR-FRET, counter-screen for LEDGF/p75 integration inhibitor project (AID 1053131; in the data active = activation above about 8.9%); conditions: TR-FRET HIV-1 integrase multimerization, at 7.7 µM, hits give high values
[3] = compounds disturbing TR-FRET signal readout – biochemical, HIV-1 IN multimerization, artefact control for LEDGF/p75-dependent integration inhibitor project, confirmation (AID 1053135;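 active = inhibition above the mean over all tested compounds plus 3 SD, which no compound reached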;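 also: 0% = integrase with antibodies and DMSO and 100% = antibodies without integrase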); conditions: TR-FRET optical interference counterscreen, at 7.7 µM, hits give high values
[4] = system: HIV-1 integrase / human LEDGF/p75 complex; assay: blockers of LEDGF/p75-dependent integrase activity – biochemical, TR-FRET, confirmation (AID 1053136); conditions: TR-FRET LEDGF/p75-dependent HIV-1 integration, at 3.7 µM, hits give high values
[5] = molecular target: Nuclear receptor coactivator 1 (Homo sapiens) (UniProt Q15788); assay: NCOA1 GAL4-fusion reporter inhibition – cell-based, luminescence, quadruplicate, confirmation (AID 588820;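 active = mean inhibition above 46.68%, the untreated control wells mean plus 3 SD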;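 also: 0% = DMSO wells and 100% = gossypol 36 µM treated wells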); conditions: HEK293 GAL4-SRC1 luciferase reporter, at 3.6 µM, hits give high values
[6] = repression of VP16-driven luciferase reporter – cell-based, luminescence, high throughput, counter-screen for SRC1 inhibitor project (AID 588824; in the data active = inhibition above about 25%); conditions: cell-based VP16 transactivation luciferase luminescence; at 3.6 µM; hits give high values
[7] = StAR promoter reporter inhibitors, counter-screen for LRH-1 inverse agonist project, cell-based, luminescence, high throughput (AID 651611; in the data active = inhibition above about 28%); conditions: StAR promoter luciferase reporter counterscreen, at 3.6 µM, hits give high values
[8] = molecular target: Nuclear receptor subfamily 5 group A member 2 (Homo sapiens) (UniProt O00482); assay: NR5A2 activity suppression in reporter cells – cell-based, luminescence, confirmation (AID 651613; in the data active = inhibition above about 42%;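 also: HEK293T cells co-transfected with LRH-1 and StAR promoter luciferase reporter; 0% = vehicle wells and 100% = parental cells lacking receptor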); conditions: cell-based LRH-1 luciferase reporter, inverse agonism; at 3.6 µM; hits give high values
Sequence of Nuclear receptor subfamily 5 group A member 2 (Homo sapiens) (O00482 whole entry, looked up): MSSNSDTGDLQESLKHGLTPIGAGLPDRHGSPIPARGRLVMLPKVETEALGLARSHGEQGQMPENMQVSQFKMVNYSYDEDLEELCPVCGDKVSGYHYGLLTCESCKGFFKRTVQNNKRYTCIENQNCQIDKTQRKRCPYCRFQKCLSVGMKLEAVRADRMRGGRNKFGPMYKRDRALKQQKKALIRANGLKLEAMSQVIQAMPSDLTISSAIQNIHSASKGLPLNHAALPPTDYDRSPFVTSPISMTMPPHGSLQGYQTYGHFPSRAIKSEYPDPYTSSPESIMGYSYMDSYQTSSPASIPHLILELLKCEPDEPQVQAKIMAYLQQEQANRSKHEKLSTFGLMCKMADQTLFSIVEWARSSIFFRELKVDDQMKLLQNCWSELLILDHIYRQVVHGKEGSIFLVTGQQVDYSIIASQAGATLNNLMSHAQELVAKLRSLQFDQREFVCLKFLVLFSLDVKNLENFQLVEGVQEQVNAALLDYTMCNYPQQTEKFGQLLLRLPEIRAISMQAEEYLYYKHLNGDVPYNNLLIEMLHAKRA

[9] = molecular target: Steroidogenic factor 1 (Homo sapiens) (UniProt Q13285); assay: inverse agonism at SF1 nuclear receptor – cell-based, luminescence, high throughput, counter-screen for LRH-1 inverse agonist project (AID 651614; in the data active = inhibition above about 44%;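 also: cells cotransfected with StAR promoter reporter and SF1 expression vector; 0% = vehicle on cells with receptor and 100% = vehicle on cells lacking receptor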); conditions: cell-based SF1 luciferase reporter, at 3.6 µM, hits give high values
Sequence of Steroidogenic factor 1 (Homo sapiens) (Q13285 whole entry, looked up, the tested form may be a part): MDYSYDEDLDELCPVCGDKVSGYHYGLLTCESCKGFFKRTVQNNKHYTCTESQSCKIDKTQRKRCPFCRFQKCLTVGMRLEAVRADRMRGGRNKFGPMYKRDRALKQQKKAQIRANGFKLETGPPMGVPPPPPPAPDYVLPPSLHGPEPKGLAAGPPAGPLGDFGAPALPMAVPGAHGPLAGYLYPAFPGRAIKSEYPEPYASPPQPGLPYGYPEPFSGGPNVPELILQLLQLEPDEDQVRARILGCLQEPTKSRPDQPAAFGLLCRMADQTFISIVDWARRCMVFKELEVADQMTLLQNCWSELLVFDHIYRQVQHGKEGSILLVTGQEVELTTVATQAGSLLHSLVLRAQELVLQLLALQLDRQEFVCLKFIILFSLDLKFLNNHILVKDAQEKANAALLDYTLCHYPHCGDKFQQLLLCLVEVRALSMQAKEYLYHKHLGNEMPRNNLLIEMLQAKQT

[10] = compounds suppressing VP16-driven luciferase signal – cell-based, luminescence, high throughput, counter-screen for LRH-1 inverse agonist project (AID 651615; in the data active = inhibition above about 33%); conditions: Gal4-VP16 luciferase reporter cells, at 3.6 µM, hits give high values
[11] = system: TLR4-MyD88 interaction (human), BLA complementation; assay: disruptors of TLR4 binding to MyD88 – cell-based, HeLa CL3-4, BLA complementation, FRET ratio, confirmation (AID 941;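 active = mean inhibition across three repeat runs above about 25% carried over from the earlier screen, limit read from the data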;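 also: plate controls were DMSO only for no effect and clavulanic acid blocking BLA at full dose for full effect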); conditions: CCF4 FRET ratio, at 8.4 µM, hits give high values
[12] = BLA reporter interference in HeLa cells – cell-based, full-length BLA, CCF4 FRET ratio, artefact control for TLR4-MyD88 binding inhibitor project, confirmation (AID 1237;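 active = mean inhibition over three repeats above about 26% taken from the earlier screen, limit read from the data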;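 also: HeLa cells stably expressing beta-lactamase reporter as counterscreen for TLR4-MyD88 inhibitors; 0% = DMSO and 100% = clavulanic acid full inhibition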); conditions: at 8.4 µM, hits give high values
[13] = molecular target: Peroxisome proliferator-activated receptor gamma (Homo sapiens) (UniProt P37231); assay: retested PPARg-SRC-2 recruitment enhancers – biochemical, HTS, confirmation (AID 1297; in the data active = activation above about 22%;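 also: 0% = vehicle alone and 100% = reference agonist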); conditions: biochemical SRC-2 recruitment by PPARgamma; at 8 µM; hits give high values
Sequence of Peroxisome proliferator-activated receptor gamma (Homo sapiens) (P37231 whole entry, looked up): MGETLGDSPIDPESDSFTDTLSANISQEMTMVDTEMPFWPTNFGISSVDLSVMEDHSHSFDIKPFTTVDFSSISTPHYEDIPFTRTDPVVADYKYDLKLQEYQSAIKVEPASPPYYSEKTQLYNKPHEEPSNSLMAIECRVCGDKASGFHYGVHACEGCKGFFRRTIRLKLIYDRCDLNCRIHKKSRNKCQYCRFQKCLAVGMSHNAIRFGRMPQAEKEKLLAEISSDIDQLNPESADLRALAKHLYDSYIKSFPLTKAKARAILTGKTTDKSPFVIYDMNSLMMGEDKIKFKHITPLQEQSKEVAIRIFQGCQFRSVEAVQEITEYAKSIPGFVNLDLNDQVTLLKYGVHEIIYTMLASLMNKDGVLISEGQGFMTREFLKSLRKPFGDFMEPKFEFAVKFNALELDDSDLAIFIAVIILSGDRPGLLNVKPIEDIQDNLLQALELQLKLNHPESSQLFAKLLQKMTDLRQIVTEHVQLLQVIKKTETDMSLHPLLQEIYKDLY

[14] = molecular target: Peroxisome proliferator-activated receptor gamma (Homo sapiens) (UniProt P37231); assay: retest of SRC-1 recruitment enhancers for PPARgamma – biochemical, confirmation (AID 1300; in the data active = activation above about 20%;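 also: 0% = vehicle wells and 100% = reference agonist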); conditions: PPARgamma–SRC-1 coactivator recruitment biochemical assay; at 8 µM; hits give high values
[15] = molecular target: Peroxisome proliferator-activated receptor gamma (Homo sapiens) + Nuclear receptor coactivator 3 (Homo sapiens) (UniProt P37231+Q9Y6Q9); assay: agonists promoting SRC-3 binding to PPARgamma – biochemical, confirmation (AID 1301; in the data active = activation above about 24%;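 also: 0% = vehicle wells and 100% = reference agonist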); conditions: biochemical PPARgamma-SRC-3 coactivator recruitment, agonist mode; at 8 µM; hits give high values
[16] = potentiators of IFN-gamma STAT1 reporter activity – cell-based, HTS, luciferase reporter, confirmation (AID 1262;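 active = activation above a set limit carried over from the earlier primary STAT1 screen, cut at about 140% in these data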;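 also: simple ratio to median IFN-gamma plus DMSO wells so 0% means no light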); conditions: NIH 3T3 STAT1-luciferase reporter, IFN-gamma potentiation, luminescence; at 5.7 µM; hits give high values; 100% = IFN-gamma EC80 alone, no compound
[17] = enhancement of NF-kB transcriptional signalling – cell-based, HEK293T, luciferase luminescence, TNF-alpha, counter-screen for STAT1 activator project (AID 1306;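 active = activation above the mean of solvent-only control wells plus 3 SD, set per campaign, cut at about 130% in these data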;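 also: TNF-alpha given at a submaximal dose yielding about 80% of full reporter signal; values are well signal over median control so 100% means no change and 0% no light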); conditions: HEK293T NF-kB luciferase reporter, TNF-alpha stimulated, at 5.7 µM, hits give high values, 100% = TNF-alpha with vehicle only
[18] = molecular target: Signal transducer and activator of transcription 3 (Homo sapiens) (UniProt P40763); assay: enhancers of IL-6 STAT3 transcription – U3A cells, luciferase, luminescence, counter-screen for STAT1 activator project, confirmation (AID 1316;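 active = activation above the solvent-only control well mean plus 3 SD, set per plate batch, cut at about 110% in these data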;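 also: 0% = no luminescence and 100% = median IL-6 plus DMSO wells; higher means more STAT3 reporter activation so hits are non-selective activators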); conditions: U3A cells STAT3-luciferase reporter, IL-6, luminescence; at 5.7 µM; hits give high values; 100 = IL-6 alone, no compound effect; cells lack STAT1
[19] = reduced OD of V66 E. coli with T4 gene 2 phage – absorbance, RecBCD inhibitor project, confirmation (AID 651982;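 active = mean inhibition over triplicates exceeding the hit threshold derived in the original primary screen, cut at about 11% in these data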); conditions: E. coli V66 + T4 2- phage, growth OD; at 11.9 µM; hits give high values
[20] = bacterial growth inhibition – absorbance, high throughput, counter-screen for RecBCD inhibitor project (AID 651983; in the data active = inhibition above about 20%;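 also: E. coli strain V66 grown with compound alone and no phage infection; 0% = bacteria with DMSO vehicle only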); conditions: E. coli viability, absorbance (OD) growth; at 11.9 µM; hits give high values
[21] = reduced optical density, T4-challenged addAB+ bacteria – absorbance, E. coli V3065, T4 phage, counter-screen for RecBCD inhibitor project, confirmation (AID 651984;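 active = mean inhibition above the solvent-only control wells' mean plus 3 SD, cut at about 22% in these data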;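 also: higher means less bacterial growth from phage killing when AddAB is blocked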); conditions: E. coli expressing H. pylori AddAB + T4 phage, OD growth; at 11.9 µM; hits give high values; gene 2 mutant T4, recBCD-deleted host
[22] = BSA probe fluorescence interference – biochemical, TAMRA-labeled BSA, counter-screen for TCR-CD3 interaction inhibitor project (AID 652035; in the data active = inhibition above about 23%;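 also: 0% = buffer low control and 100% = reference high control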); conditions: TAMRA-labeled BSA probe fluorescence counterscreen; at 9.4 µM; hits give high values
[23] = system: T-cell receptor (TCR)-CD3 interaction, human; assay: blockers of TCR binding to CD3 – biochemical, fluorescence, TAMRA-labeled TCR probe, confirmation (AID 652036; in the data active = inhibition above about 19%); conditions: TAMRA-labeled TCR probe fluorescence binding assay; at 9.4 µM; hits give high values
[24] = molecular target: Toll-like receptor 9 (Homo sapiens) (UniProt Q9NR96); assay: disruptors of TLR9 binding to MyD88 – cell-based, CHO, BLA complementation, fluorescence, triplicate, confirmation (AID 540250;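 active = mean inhibition across three repeats above about 21% taken from the earlier screen, limit read from the data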;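 also: blue over green emission ratio reports constitutive TLR9 MyD88 association via BLA complementation; 0% = DMSO vehicle wells and 100% = clavulanate BLA inhibitor wells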); conditions: CCF4 FRET ratio, at 4.98 µM, hits give high values
Sequence of Toll-like receptor 9 (Homo sapiens) (Q9NR96 whole entry, looked up): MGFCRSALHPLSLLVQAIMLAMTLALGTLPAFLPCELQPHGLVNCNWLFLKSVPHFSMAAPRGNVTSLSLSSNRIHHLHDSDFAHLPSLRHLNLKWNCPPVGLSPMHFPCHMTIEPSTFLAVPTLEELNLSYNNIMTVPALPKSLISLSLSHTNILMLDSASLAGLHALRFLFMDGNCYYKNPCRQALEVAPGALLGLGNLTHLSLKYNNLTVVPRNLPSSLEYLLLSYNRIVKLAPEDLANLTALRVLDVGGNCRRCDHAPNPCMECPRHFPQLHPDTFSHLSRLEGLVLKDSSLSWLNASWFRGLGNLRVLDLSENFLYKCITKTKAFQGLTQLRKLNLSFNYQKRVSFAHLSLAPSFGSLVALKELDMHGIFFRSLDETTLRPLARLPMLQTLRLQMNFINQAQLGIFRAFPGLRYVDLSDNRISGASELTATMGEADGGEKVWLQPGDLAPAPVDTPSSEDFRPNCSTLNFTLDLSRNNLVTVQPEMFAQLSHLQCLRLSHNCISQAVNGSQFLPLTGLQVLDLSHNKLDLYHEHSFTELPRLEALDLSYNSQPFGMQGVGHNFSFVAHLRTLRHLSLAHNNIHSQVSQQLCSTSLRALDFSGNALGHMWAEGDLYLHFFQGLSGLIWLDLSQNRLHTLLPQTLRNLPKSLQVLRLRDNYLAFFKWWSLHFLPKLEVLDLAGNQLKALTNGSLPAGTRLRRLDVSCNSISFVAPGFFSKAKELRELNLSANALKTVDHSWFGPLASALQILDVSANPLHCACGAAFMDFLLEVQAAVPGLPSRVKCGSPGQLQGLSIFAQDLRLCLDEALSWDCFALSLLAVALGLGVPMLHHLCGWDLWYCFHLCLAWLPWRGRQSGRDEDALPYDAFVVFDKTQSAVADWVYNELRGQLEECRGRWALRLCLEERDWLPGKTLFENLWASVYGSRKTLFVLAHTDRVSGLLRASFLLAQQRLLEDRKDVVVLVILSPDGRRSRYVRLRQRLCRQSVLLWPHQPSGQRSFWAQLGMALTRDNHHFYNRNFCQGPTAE

[25] = BLA reporter readout interference – cell-based, fluorescence, artefact control for TLR9-MyD88 binding inhibitor project (AID 540251;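 active = mean inhibition above a 50% cutoff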;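 also: counterscreen of TLR9-MyD88 hits on CMV-driven BLA in CHO-K1 cells; 0% = DMSO alone and 100% = clavulanate blocking BLA; higher means less blue over green ratio so more BLA blockade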); conditions: CHO-BLA cells, CCF4 FRET ratio, at 4.98 µM, hits give high values
[26] = CHO cell viability loss – luminescence, single concentration, cytotoxicity control for TLR9-MyD88 binding inhibitor project (AID 588336; in the data active = inhibition above about 11%); conditions: TLR9-MyD88 CHO cells cytotoxicity, at 4.98 µM, hits give high values
[27] = molecular target: Photoreceptor-specific nuclear receptor (Homo sapiens) (UniProt Q9Y5X4); assay: retest of NR2E3-NCOR disrupting agonists – cell-based, luminescence, CHO-S two-hybrid, confirmation (AID 624378;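 active = average inhibition above a cutoff equal to the mean inhibition of all tested compounds plus one SD, cut at about 70% in these data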;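 also: 0% = DMSO in NR2E3 cells and 100% = DMSO in cells lacking NR2E3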); conditions: CHO-S mammalian two-hybrid NR2E3-NCOR, luciferase luminescence; at 3.98 µM; hits give high values
Sequence of Photoreceptor-specific nuclear receptor (Homo sapiens) (Q9Y5X4 whole entry, looked up): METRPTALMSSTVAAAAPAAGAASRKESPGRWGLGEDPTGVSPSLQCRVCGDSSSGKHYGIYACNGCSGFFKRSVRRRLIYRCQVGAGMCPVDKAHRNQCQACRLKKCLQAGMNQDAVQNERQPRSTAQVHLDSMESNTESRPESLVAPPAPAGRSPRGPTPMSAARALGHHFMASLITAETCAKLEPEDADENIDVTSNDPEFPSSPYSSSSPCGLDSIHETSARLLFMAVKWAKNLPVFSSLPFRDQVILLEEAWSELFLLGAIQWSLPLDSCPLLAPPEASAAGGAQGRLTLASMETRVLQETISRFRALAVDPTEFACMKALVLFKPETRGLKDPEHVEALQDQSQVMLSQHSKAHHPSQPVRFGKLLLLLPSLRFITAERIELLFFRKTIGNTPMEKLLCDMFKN

[28] = nonselective effects on VP16 transactivation – cell-based, luminescence, CHO-S, high throughput, counter-screen for NR2E3 agonist project, confirmation (AID 624379;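 active = mean inhibition above a cutoff equal to the average over all tested compounds plus one standard deviation, cut at about 70% in these data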;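 also: 0% = DMSO with VP16-transfected cells and 100% = DMSO with cells lacking VP16; higher means less reporter light so more repression of VP16 activity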); conditions: CHO-S GAL4-VP16 luciferase reporter, at 3.98 µM, hits give high values
[29] = VP16-driven transactivation reporter suppression – cell-based, luminescence, HEK293, counter-screen for COUP-TFII antagonist project (AID 687007; in the data active = inhibition above about 13%); conditions: HEK293 Gal4-VP16 luciferase reporter, at 8.5 µM, hits give high values
[30] = molecular target: COUP transcription factor 2 (Homo sapiens) (UniProt P24468); assay: retest of COUP-TFII reporter suppressors – cell-based, luciferase reporter, HEK293, triplicate, confirmation (AID 687008;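 active = mean inhibition over three repeats above a set limit taken from the earlier primary screen, cut at about 38% in these data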;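 also: 100% = cells given the luciferase reporter alone without the COUP-TF2 vector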); conditions: HEK293 NGFI-A luciferase reporter, luminescence; at 8.5 µM; hits give high values
Sequence of COUP transcription factor 2 (Homo sapiens) (P24468 whole entry, looked up): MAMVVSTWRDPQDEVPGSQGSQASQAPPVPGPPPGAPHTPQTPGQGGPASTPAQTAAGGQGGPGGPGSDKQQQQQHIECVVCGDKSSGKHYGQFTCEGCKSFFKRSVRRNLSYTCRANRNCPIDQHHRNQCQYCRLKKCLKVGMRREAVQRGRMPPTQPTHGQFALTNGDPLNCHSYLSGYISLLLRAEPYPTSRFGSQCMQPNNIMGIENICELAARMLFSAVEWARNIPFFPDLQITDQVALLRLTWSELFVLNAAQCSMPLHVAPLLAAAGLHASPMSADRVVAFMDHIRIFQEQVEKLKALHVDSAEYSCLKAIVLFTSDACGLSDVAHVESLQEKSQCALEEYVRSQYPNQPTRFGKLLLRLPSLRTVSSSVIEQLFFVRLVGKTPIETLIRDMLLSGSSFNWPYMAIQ

[31] = molecular target: Sphingosine 1-phosphate receptor 4 (Homo sapiens) (UniProt O95977); assay: blockers of human S1P4 signalling – cell-based, confirmation (AID 1524; in the data active = inhibition above about 30%); conditions: S1P4-expressing cell line, antagonist mode, reporter read-out; at 4.98 µM; hits give high values
Sequence of Sphingosine 1-phosphate receptor 4 (Homo sapiens) (O95977 whole entry, looked up): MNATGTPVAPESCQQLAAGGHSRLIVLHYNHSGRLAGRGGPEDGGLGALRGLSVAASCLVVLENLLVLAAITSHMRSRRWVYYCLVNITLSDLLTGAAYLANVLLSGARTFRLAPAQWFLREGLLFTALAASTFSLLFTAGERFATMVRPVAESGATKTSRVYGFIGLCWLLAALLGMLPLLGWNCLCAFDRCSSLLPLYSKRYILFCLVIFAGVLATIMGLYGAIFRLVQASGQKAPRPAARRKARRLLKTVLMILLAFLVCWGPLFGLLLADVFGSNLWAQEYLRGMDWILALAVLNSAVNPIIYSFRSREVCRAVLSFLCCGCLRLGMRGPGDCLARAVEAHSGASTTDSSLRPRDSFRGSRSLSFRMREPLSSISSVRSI

[32] = molecular target: Sphingosine 1-phosphate receptor 1 (Homo sapiens) (UniProt P21453); assay: blockade of human S1P1 receptor – cell-based, counter-screen for S1P4 antagonist project (AID 1564; in the data active = inhibition above about 40%;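 also: receptor stimulated with S1P near its EC80; 0% = agonist stimulated wells and 100% = vehicle only wells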); conditions: cell-based S1P1 antagonist counterscreen, at 4.98 µM, hits give high values
[33] = molecular target: Receptor-interacting serine/threonine-protein kinase 2 (Homo sapiens) (UniProt O43353); assay: inhibitors of RIPK2 association with NOD2 – fluorescence, CHO cells, BLA complementation, triplicate, confirmation (AID 624370;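 active = mean inhibition across replicates above a set limit taken from the earlier primary screen, cut at about 21% in these data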;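 also: 0% = DMSO-only wells and the high end = clavulanate BLA-blocked wells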); conditions: CCF4 FRET, at 4.98 µM, hits give high values
Sequence of Receptor-interacting serine/threonine-protein kinase 2 (Homo sapiens) (O43353 whole entry, looked up): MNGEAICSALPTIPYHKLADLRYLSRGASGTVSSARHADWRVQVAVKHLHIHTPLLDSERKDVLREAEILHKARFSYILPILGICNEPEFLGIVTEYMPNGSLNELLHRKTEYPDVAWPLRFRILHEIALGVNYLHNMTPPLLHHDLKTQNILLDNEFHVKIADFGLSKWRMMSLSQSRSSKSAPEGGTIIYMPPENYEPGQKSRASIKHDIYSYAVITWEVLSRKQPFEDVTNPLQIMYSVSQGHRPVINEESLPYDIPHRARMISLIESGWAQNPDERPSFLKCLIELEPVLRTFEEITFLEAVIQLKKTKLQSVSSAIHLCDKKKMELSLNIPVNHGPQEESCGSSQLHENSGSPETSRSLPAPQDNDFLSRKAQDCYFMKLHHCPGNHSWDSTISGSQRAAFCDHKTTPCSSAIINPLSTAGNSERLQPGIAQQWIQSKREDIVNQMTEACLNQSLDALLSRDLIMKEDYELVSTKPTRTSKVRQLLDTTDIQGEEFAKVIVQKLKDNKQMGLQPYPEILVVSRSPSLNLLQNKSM

[34] = BLA reporter readout interference – cell-based, CHO-K1 CMV-bla, CCF4 FRET, fluorescence, artefact control for NOD2-RIPK2 interaction inhibitor project, confirmation (AID 624371;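 active = mean inhibition above the low-control mean inhibition plus three low-control SD, cut at about 11% in these data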;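 also: 0% = DMSO only wells and 100% = clavulanate high control wells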); conditions: CCF4 FRET ratio, counterscreen, at 4.98 µM, hits give high values
[35] = blockers of IL-6 STAT3 signaling – U3A cells, luciferase, luminescence, confirmation (AID 1265;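 active = inhibition above the hit cutoff computed for the primary STAT3 screen, cut at about 44% in these data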;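 also: 0% = IL-6 plus DMSO and 100% = IL-6 plus nifuroxazide control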); conditions: IL-6 STAT3 luciferase reporter, at 5.7 µM, hits give high values, cell line lacks STAT1
[36] = inhibition of TNF-alpha-driven NF-kB transcription – cell-based, HEK293T, luciferase, TNF-alpha stimulus, counter-screen for STAT3 inhibitor project, confirmation (AID 1308;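 active = inhibition above the mean of solvent-only control wells plus 3 SD, cutoff set per campaign, cut at about 13% in these data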;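 also: 0% = TNF-alpha with DMSO and 100% = TNF-alpha with MG high control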); conditions: HEK293T NF-kB luciferase reporter, TNF-alpha induced; at 5.7 µM; hits give high values
[37] = inhibition of STAT1-driven transcription – cell-based, NIH 3T3, luciferase luminescence, IFN-gamma, counter-screen for STAT3 inhibitor project, confirmation (AID 1317;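 active = inhibition above the mean plus 3 SD of solvent-only control wells, limit set per screening run, cut at about 16% in these data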;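 also: 0% = DMSO with IFN-gamma and 100% = nifuroxazide control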); conditions: NIH 3T3 STAT1-luciferase reporter, IFN-gamma induced, at 5.7 µM, hits give high values

O=C1C=CC(=O)N1c1ccc(N2CCCCC2)cc1
inactive: inhibition [1] 17.5% | activation [2] 1.69% | inhibition [3] -8.48% | inhibition [4] 5.47%

COc1ccc2[nH]c3c(C)c4cc[n+](C)cc4c(C)c3c2c1
inactive: inhibition [5] 27.3% | inhibition [3] -47.7%
active: inhibition [6] 45% | inhibition [7] 49.8% | inhibition [8] 103% | inhibition [9] 51.9% | inhibition [10] 75% | activation [2] 9.5% | inhibition [4] 42.7%

CCN(CC)c1ccc2oc(=O)c(C)nc2c1
inactive: inhibition [11] 4.42% | inhibition [12] 4.01% | activation [13] 7.05% | activation [14] 6.29% | activation [15] 3.97%

Cn1nnc2cc(C(=O)NCCC3=CCCCC3)ccc21
active: activation (% of control) [16] 171% | activation (% of control) [18] 119%
inactive: activation (% of control) [17] 117%

CCOC(=O)/C(C#N)=C/c1ccc(N2CCCCC2)cc1
inactive: activation (% of control) [18] 108%
active: activation (% of control) [16] 155% | activation (% of control) [17] 140%

Cc1ccc(S(=O)(=O)/N=C2\C=C(NS(=O)(=O)c3ccc(C)cc3)C(=O)c3ccccc32)cc1
active: inhibition [1] 60.6%
inactive: activation [2] -1.1% | inhibition [3] 5.59% | inhibition [4] 12%

O=C(NNC(=O)c1ccccc1O)c1ccccc1O
active: inhibition [19] 25.8% | inhibition [20] 26.4% | inhibition [21] 38.9% | inhibition [23] 37.8% | inhibition [4] 62.9%
inactive: inhibition [22] 2.97% | activation [2] 0.99% | inhibition [3] -4.93%

CN(O)C(=S)c1ccccc1
active: inhibition [26] 97.2% | inhibition [19] 53% | inhibition [20] 62.5% | inhibition [21] 84.6%
inactive: inhibition [24] 5.28% | inhibition [25] 0.06% | inhibition [27] -14.5% | inhibition [28] -3.62% | inhibition [29] -6.65% | inhibition [30] -5.38% | activation [2] 0.55% | inhibition [3] -2.07% | inhibition [4] -6.13%

O=C1c2cccc3c([N+](=O)[O-])ccc(c23)C(=O)N1CC1CCCO1 (centres undefined)
active: inhibition [11] 82.5% | inhibition [12] 108% | inhibition [31] 112% | inhibition [32] 118% | inhibition [24] 45.8% | inhibition [25] 73.2% | inhibition [26] 56.5% | inhibition [33] 83% | inhibition [34] 70.6%

Cc1ccc2cc3cc(C(=O)N4CCCCCC4)oc3nc2c1
active: activation (% of control) [16] 224% | activation (% of control) [18] 137%
inactive: inhibition [35] 7.37% | activation (% of control) [17] 120% | inhibition [36] -42% | inhibition [37] -140%
